# Screening results (PubChem)
# These entries were drawn from the full list.
# aSyn UTR act = Activators via SNCA 5'UTR binding, MLPCN. hit rate 7.1% among 300,000. AID 1814, 2009. alpha-synuclein 5'UTR reporter, activators screen. activity score, % (tested at 7.5 µM), hits read low; in the data active = activity score below about -60%
# * hit, by the source's call.
SMILES,aSyn UTR act
Cc1ccc(CSc2nnc(-c3ccccn3)n2C)cc1,-92.8*
CCOc1ccc(/C=N/NC(=O)c2cc3c(OC)cc(OC)c(OC)c3[nH]2)cc1,-78.2*
CC(C)c1nnc(NC(=O)c2sc3ccccc3c2Cl)s1,-110.5*
Cc1ccc(C(=O)O/N=C(\N)c2ccccn2)c(Cl)c1,107.6
COc1ccc(NC(=O)CSc2nccn2Cc2ccco2)cc1,-96.0*
CC(C)(C)c1cc[n+](/C(C(=S)Nc2ccccc2F)=C(/[O-])c2ccc3c(c2)OCCO3)cc1,-73.6*
COC(=O)c1sccc1NC(=O)c1ccc2c(c1)OCO2,-91.4*
Cc1ccc2nc(-c3ccc(NS(=O)(=O)c4ccc(F)cc4)cc3)sc2c1,-133.5*
COc1ccccc1C(=O)Nc1nnc(SCC(=O)NCC2CCCO2)s1 (configuration not stated),-102.1*
O=C(Nc1ccsn1)c1ccc(Cl)cc1Cl,-161.7*
COCCCNc1oc(/C=C/c2ccccc2)nc1C#N,-114.3*
Cc1c(N/N=C(\C#N)C(=O)c2ccc(Cl)cc2)c(=O)n(-c2ccccc2)n1C,86.3
c1ccc(CCn2nnc3ccccc32)cc1,-137.9*
O=c1c2ccccc2nnn1-c1ccc(Br)cc1,-169.5*
COc1ccc(C(=O)N=C2CCC(C#N)=C3c4cc(OC)c(OC)cc4CCN23)cc1,54.6
O=C1CCCc2c1sc1nc3n(c(=O)c21)CCCCC3,-106.8*
C=CCOc1ccc(/C=C2\SC(N3CCCCC3)=NC2=O)cc1,-66.3*
c1ccc2oc(C3=NNC(=NC4CC4)SC3)cc2c1,-134.8*
O=C(CCN1C(=O)/C(=C/c2ccccc2)SC1=S)N1CCCCCC1,-62.4*
Cc1ccc2nc(-c3sc4nc(C)cc(C)c4c3N)[nH]c2c1,-63.2*
COc1ccccc1/C=C/C=N/NC(=O)c1ccco1,-111.6*
Cc1cc(C(=O)N/N=C/c2cccs2)n[nH]1,-83.1*
Cc1cc(C)nc(SC/C=C/c2ccccc2)n1,-89.0*
CCN(CC)CCN(C(=O)c1cc2c(ccc3ccccc32)oc1=O)c1nc2cc3c(cc2s1)OCCO3,78.2
N#C/C(=C\c1cccs1)C(=O)NCC1CCCO1 (configuration not stated),-66.1*
SMILES,aSyn UTR act
c1ccc(Nc2ccccc2Nc2ccccn2)nc1,-63.0*
CC(=O)Oc1ccc([C@@H]2COc3c(ccc4c3C=CC(C)(C)O4)C2)c(OC(C)=O)c1,-152.4*
S=C(NN=C1CCCCCC1)Nc1ccc(Cl)cc1,-70.6*
CC(C)(C)c1ccc(/C=C/C(=O)Nc2cccnc2)cc1,-231.6*
CCOC(=O)N1CCN(C(=O)c2ccc(C#CC3(O)CCCCC3)cc2)CC1,-63.8*
COc1cc(/C=N/Nc2ccc3ccccc3c2)ccc1OC(=O)c1ccco1,-76.2*
c1csc(C2=NNC(=NC3CCCCC3)SC2)c1,-165.0*
COCn1c(-c2ccc(OC)c(OC)c2)nc2ccccc21,-105.6*
Fc1cccc(Nc2cc(-n3cccn3)ncn2)c1,-147.5*
O=C(CC1=NCCNC(c2ccccc2)C1)c1ccccc1O (configuration not stated),-145.2*
COCC1CCN(C(=O)c2cc(COc3ccccc3SC)on2)C1 (configuration not stated),-79.2*
O=C(Nc1nc2ccc(F)cc2s1)c1ccc(N2CCCC2=O)cc1,-154.9*
COc1ccc(OC)c(-c2cc(C(=O)NCc3ccco3)no2)c1,-69.3*
O=C(Nc1ncccc1O)c1ccc(Oc2ccccc2)cc1,-198.3*
N#C/C(=C/c1ccc(N2CCCCC2)o1)C(=O)Nc1ccc(Cl)cc1,-152.0*
O=C(Nc1cccc(Cl)c1)OCCOc1ccccc1,-139.9*
Cc1nc(NCCc2ccc(S(N)(=O)=O)cc2)c2c3c(sc2n1)CCC3,-116.3*
CCCCCN=C(N)N/N=C/c1c[nH]c2ccc(OC)cc12,108.3
Oc1ccccc1-c1cc(-c2ccc(F)cc2)n[nH]1,-127.6*
C/C(=N\Nc1nc(-c2ccccn2)nc2ccccc12)c1ccc(F)cc1,75.3
CCn1c(SCC(=O)Nc2ccc(-c3nc4ccc(C)cc4s3)cc2)nnc1-c1ccccc1,-174.7*
Cc1ccc(-c2nnc(SCC(=O)Nc3ccccc3F)o2)cc1,92.1
N#Cc1cnc(SCCc2ccccc2)nc1N,-70.5*
Cc1cc(N2CCOCC2)nc2ccc(NC(=O)CCC(=O)N3CCCCC3)cc12,-90.3*
COc1ccc(OC)c(Nc2nc(-c3sc(NC(=O)CC(C)C)nc3C)cs2)c1,57.9
SMILES,aSyn UTR act
Cc1c(C(=O)N(CCO)Cc2ccccc2)oc2c(F)cccc12,-112.3*
CCOC(=O)c1c(C)[nH]c(N=Nc2ccc(OC)cc2)c1C,-248.6*
O=C(Nc1nc2cc3c(cc2s1)OCO3)C1=COCCO1,94.5
O=C(c1ccccc1)c1cccc(NC(=O)c2ccc(Br)o2)c1,-90.0*
Cc1ccc2nc(-c3ccccc3O)c(Nc3ccc4c(c3)OCCO4)n2c1,-64.7*
CC(=O)c1cc2c(cc1NC(=O)CSc1nc3ccccc3o1)OCO2,-153.7*
COc1ccc(OC)c(-c2csc(NC(=O)C3=NN(c4ccccc4)C(=O)CC3)n2)c1,-128.8*
Cc1ccccc1-c1nc(-c2cccnc2)no1,-226.6*
CC(=O)c1ccc(NC(=O)Nc2ccc([N+](=O)[O-])cc2)cc1,-148.0*
COc1ccc(/C=N/N=C(\N)c2nonc2N)cc1,-111.0*
CCCC(NC(=O)CCl)c1ccccc1 (configuration not stated),-71.8*
Cc1cc(=O)oc2cc(NC(=O)c3c(Cl)cnn3C)ccc12,-76.1*
CCn1c(-c2cccnc2Cl)nc2cc(Cl)c(Cl)cc21,-118.7*
COc1cc2nc(Nc3ccc(F)cc3)nc(N)c2cc1OC,-130.6*
C[n+]1c2n(c3ccccc31)N=C(c1cc(C(C)(C)C)c(O)c(C(C)(C)C)c1)CS2,68.5
Nc1cccc2c1C(=O)N(C(=O)/C=C/c1cccc(Br)c1)C2=O,-160.3*
Cc1ccc(N=C2N=C(N)c3ccccc32)cc1C,-78.2*
CCCC/C=C1\CCc2c([nH]c3ccccc23)C1=O,-75.0*
Nc1ccccc1C#Cc1ccc2[nH]ccc2c1,-174.5*
O=C(CSc1ncn[nH]1)Nc1nc(-c2ccccc2)ns1,-62.9*
Brc1cccc(-c2nc(-c3ccncc3)no2)c1,-100.0*
Cc1ccc(-c2nnc(Cc3ccc(Cl)cc3)o2)cc1,-84.6*
COc1ccccc1NC(=O)C(C/C=C(\C)Cl)C(C)=O (configuration not stated),-73.3*
O=C(Nc1ccc2c(c1)OCO2)OCc1ccccc1,-123.5*
O/N=C\c1ccc(-c2ccccc2)o1,-112.3*
SMILES,aSyn UTR act
C(=C\c1ccccc1)/C=N/N1CCN(c2ccccn2)CC1,-152.9*
CN(C(=O)COC(=O)c1cc(-c2ccc(Cl)s2)nc2ccccc12)C1CCS(=O)(=O)C1 (configuration not stated),-82.1*
O=C(Nc1nc(-c2cccs2)cs1)C1=COCCO1,-173.3*
COc1cc(O)oc1C=Nc1ccc(Cl)cc1,-64.5*
Cc1ccc(NC(=O)O/N=C/c2ccc(N(C)C)cc2)cc1,-71.1*
Cc1ccc(Oc2nnc(-c3ccc(C)cc3)c3ccccc23)cc1,-92.7*
NC(N)=NC(=S)Nc1ccc(Cl)cc1,-105.8*
COc1ccc(NC(=O)Nc2ccccc2SC)cc1,-113.2*
O=C(NCCN1C(=O)C2C3C=CC(C3)C2C1=O)Nc1ccc(Br)cc1 (configuration not stated),-143.8*
Cc1ccccc1NC(=O)OCc1ccccc1,-84.4*
